# Reference: PubChem BioAssay AID624377 (The Scripps Research Institute Molecular Screening Center, 2012)
# About 680 (0.19%) of roughly 360,000 compounds were called active. Many of the other results were omitted from the sample, so actives are more common in it than they were. Unmarked numbers belong to inactive results. Cut-off read from the data, not from the text of the source: active = inhibition above about 25%; inactive = the rest.
# Target: Arf-GAP with SH3 domain, ANK repeat and PH domain-containing protein 1 (Homo sapiens) (UniProt Q9ULH1)
# Sequence (Q9ULH1 325-724 limits assumed): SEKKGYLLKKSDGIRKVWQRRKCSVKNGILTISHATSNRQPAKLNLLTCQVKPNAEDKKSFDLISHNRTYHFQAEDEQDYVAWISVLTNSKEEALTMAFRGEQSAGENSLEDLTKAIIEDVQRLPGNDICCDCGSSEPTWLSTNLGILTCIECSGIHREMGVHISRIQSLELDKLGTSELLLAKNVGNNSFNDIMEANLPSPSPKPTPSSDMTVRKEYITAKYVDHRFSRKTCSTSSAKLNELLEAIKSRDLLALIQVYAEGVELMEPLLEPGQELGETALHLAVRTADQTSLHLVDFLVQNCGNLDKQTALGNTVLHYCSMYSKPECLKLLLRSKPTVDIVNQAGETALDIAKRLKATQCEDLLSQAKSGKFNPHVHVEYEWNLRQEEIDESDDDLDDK
# Assay: blockers of ASAP1-stimulated ARF1 GTP hydrolysis – biochemical, fluorescence polarization, primary screen (AID 624377);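 note: 0% = vehicle with enzyme and substrate and 100% = no enzyme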
# Details: GDP FP detection, at 16.5 µM, active compounds read high
row,Structure (SMILES),inhibition
1,C=CCN1C(=O)N(Cc2ccccc2)c2ccccc2S1(=O)=O,10.9%
2,COc1ccc(-c2cc(NC=O)c3ncc(-c4cccc(C(=O)N(C)C)c4)n3c2)c(OC)c1,-1.85%
3,Cc1cc(Br)cn2c(Cc3ccccc3C(F)(F)F)c(-c3ccc(C#N)cc3)nc12,-9.38%
4,CCCCOCC1CN(CCCC)S(=O)(=O)c2c(Oc3ccc(F)cc3)cccc2O1 (stereo not given),-4.17%
5,N#Cc1ccc(OCCCN2CCC(C(O)(c3ccccc3)c3ccccc3)CC2)c(F)c1,12.3%
6,C#CCN([C@@H](C)C(=O)OCC)S(=O)(=O)c1ccc(Br)cc1F,3.17%
7,O=C(NCc1ccccc1)[C@H]1CCCN1C(=O)[C@H]1CCCN1C(=O)c1cc(F)cc(F)c1,5.35%
8,COC(=O)[C@]12C[C@H](CC(=O)NCCC(C)C)C(=O)N(CCc3ccc(OC)c(OC)c3)C1=C[C@H](C(C)(C)C)O[C@@H]2C,10.4%
9,O=C(C(=O)N1CCC(CNC(=O)c2cccnc2Cl)CC1)c1cccs1,0.64%
10,COC(=O)[C@]12C[C@H](CC(=O)NCCc3ccccc3OC)C(=O)N(Cc3ccccc3)C1=C[C@H](C(C)C)O[C@@H]2C1CC1,-3.14%
11,CC(=O)c1cccc(-c2cnc3c(NC=O)cc(-c4ccc(N5CCN(C)CC5)cc4)cn23)c1,39.8% (active)
12,COc1cccc(-c2cc(NC(C)=O)c3ncc(-c4cccc(C(C)=O)c4)n3c2)c1,-0.92%
13,COc1cc(Nc2nc3ccc(Cl)cc3n3cnnc23)cc(OC)c1OC,-7.78%
14,COC(=O)c1cc2c(c3c4cc(F)ccc4n(S(=O)(=O)c4ccccc4)c13)C(=O)N(Cc1ccccc1OC)C2,-0.6%
15,COc1ccc(C(CNC(=O)c2cccc(NS(=O)(=O)c3ccc(C)c(F)c3)c2)N2CCCC2)cc1 (stereo not given),-8.53%
16,COC(=O)[C@]1(Cc2ccccc2)NC=C(C(=O)c2ccccc2)[C@@H]1c1cccc(OC)c1,-16.7%
17,Cc1ccc2nc(CN(C)C(=O)[C@@H](Cc3ccccc3)NC(=O)[C@H]3O[C@@H](n4ccc(=O)[nH]c4=O)[C@H](O)[C@@H]3O)[nH]c2c1,-16.7%
18,CCN1C(=O)N[C@@H]2C[C@H](C(=O)N3CCCC3)[C@H](C)[C@H](c3ccccc3)C[C@@H]21,9.08%
19,COC(=O)Cc1nnn2c1[C@H](C)[C@H](c1ccccc1Br)OCC2,-9.73%
20,COC(=O)[C@]12C[C@H](CC(=O)NCc3ccccc3)C(=O)N(CCC3=CCCCC3)C1=C[C@H](C(C)(C)C)O[C@@H]2C,-6.37%
21,COC(=O)[C@]12C[C@H](CC(=O)N3CCN(C(=O)C4CC4)CC3)C(=O)N(Cc3ccc4c(c3)OCO4)C1=C[C@H](C(C)(C)C)O[C@@H]2C,-0.19%
22,COc1ccc(-c2ccccc2C2Cc3nnccc3CN2C(=O)Nc2ccccc2)cc1 (stereo not given),-1.04%
23,COc1ccccc1C(=O)N1O[C@]23C=C[C@]14C[C@@H](O)CC[C@]4(C)C2CC[C@]1(C)[C@@H]([C@H](C)/C=C/[C@H](C)C(C)C)CC[C@H]13 (stereo not given in full),6.77%
24,C=CCN=C1NC(c2cccc(C(F)(F)F)c2)C(C(=O)OC)=C(C)N1C (stereo not given),-4.81%
25,COc1ccc(-c2ccc3c(n2)CCCN3S(=O)(=O)c2ccc(C)cc2)cc1,-10.4%

row,Structure (SMILES),inhibition
1,O=C(O)Cn1cnc2c(NCc3ccccc3)ncnc21,-0.64%
2,Cc1cc2nc3c(=O)[nH]c(=O)nc-3n(C[C@H](O)[C@H](O)[C@H](O)CO)c2cc1C,0.24%
3,O=C(N/N=C/c1cccc([N+](=O)[O-])c1)C1CC(=O)N(c2ccc(Br)cc2)C1 (stereo not given),-8.22%
4,COc1cc(/C=N/Nc2nn3cnnc3c3ccccc23)cc(OC)c1OC,27.1% (active)
5,OCCNc1nc(Nc2ccc(Cl)c(Cl)c2)nc2ccccc12,26% (active)
6,OCCNc1nc2ccccc2n1-c1ncnc2sc3c(c12)CCC3,1.46%
7,C[C@@H]1ON(C)[C@H]2C[C@H]3c4cc(N5CCOCC5)ccc4CCN3C[C@@H]12,11.7%
8,CC(=O)N(C1=C(Cl)C(=O)c2ccccc2C1=O)c1ccc(C(=O)O)cc1,29.4% (active)
9,O=C1C(Cl)=C(Oc2ccccc2)C(=O)c2ccccc21,-0.42%
10,COc1ccc(C(CNC(=O)c2ccc(S(=O)(=O)Nc3ccccc3C)cc2)N2CCOCC2)cc1 (stereo not given),1.23%
11,CC(=O)c1ccc(S(=O)(=O)NCC2CCN(C(=O)C(=O)c3cccs3)CC2)cc1,-0.29%
12,Cc1cc(OC(=O)NCCc2ccc(F)cc2)ccc1F,-5.01%
13,COc1ccccc1CCn1cnc(-c2ccccc2)c1C(C)C,16.9%
14,Nc1ncnc2c1ncn2[C@@H]1O[C@H](C(=O)N[C@@H](CCc2ccccc2)C(=O)N2CCCN(Cc3cccs3)CC2)[C@@H](O)[C@H]1O,-0.42%
15,CC(C)CNc1cccc2c1S(=O)(=O)N[C@H](C)CO2,-1.48%
16,CC(C)(C)C(c1nc2ccccc2[nH]1)n1c(Cc2csc3ccccc23)nc2ccccc21 (stereo not given),0.61%
17,COC(=O)C1=C(C)N(Cc2cccc(C(F)(F)F)c2)C(=NCc2cccc(C(F)(F)F)c2)NC1c1ccccc1C(F)(F)F (stereo not given),4.19%
18,COCCCNC(=O)C[C@H]1C[C@@]2(C(=O)OC)C(=C[C@H](C(C)(C)C)O[C@@H]2C)N(Cc2ccc3c(c2)OCO3)C1=O,-0.04%
19,CCOC(=O)C1=C(C(=O)OCC)C2N(Cc3ccc(C#N)cc3)c3ccccc3[C@@]23C[C@@H](C(=O)OC)N(S(=O)(=O)c2ccc(F)cc2)C3=N1 (stereo not given in full),12.3%
20,CCOC(=O)/C=C/c1ccccc1O,8.09%
21,Fc1ccc(-c2ccc(-c3nn4c(-c5ccco5)nnc4s3)o2)cc1,-2.12%
22,Nc1c(-c2cccc(Cl)c2)cnn1-c1cccc([N+](=O)[O-])c1,3.08%
23,CC1CCCN(c2cccc3c2S(=O)(=O)N(Cc2ccc(F)cc2)[C@@H](C)[C@H](c2ccccc2)O3)C1 (stereo not given in full),0.02%
24,C[C@H](O)[C@@H]1CN2CCc3ccc(-c4ccc5c(c4)OCO5)cc3[C@@H]2C[C@@H]1N(C)C(=O)C1CCCCC1,-4.95%
25,O=CNc1cc(-c2ccc(C(=O)N3CCOCC3)cc2)cn2c(-c3ccc(F)cc3)cnc12,7.38%
